Screens from PubChem.
Most compounds without a hit are left out; they make up all but 6.5% or so of the library.
MARV entry inh: inhibitors of Marburg virus binding or cell entry. 1.8% of 300,000 active. Marburg virus pseudotyped entry inhibition, cell reporter. Potency, µM (doses to about 37.8 µM), without a hit: top-dose activity change, negative = inhibition, actives largely listed as inhibitors; calls by dose curve; tested in HEK293 cells; further: potency means the concentration at half of the fitted maximal effect
Vaccinia mCherry: inhibitors of vaccinia virus infection (mCherry reporter signal); Vaccinia virus mCherry reporter infection, fluorescence; 0.63% of 310,000 active; Potency, µM (top dose mostly 36.5 µM), for the others: at the highest dose activity change, negative = inhibition, hits mostly inhibitors; calls by dose curve; tested in A549 cells; further: potency means the concentration at half of the fitted maximal effect; nearly all actives have a fitted effect of over 35% in size
FMDV inh: antivirals against foot and mouth disease virus. FMDV antiviral cell-based qHTS. Potency, µM (highest dose often 57.9 µM), inactives show at the top dose activity change, negative = inhibition, hits mostly inhibitors. 1.2% of 410,000 active; calls by dose curve; tested in HEK293T cells; further: read-out not given here; potency means the concentration at half of the fitted maximal effect; nearly all actives have a fitted effect of over 45% in size
Lassa entry inh: Lassa virus entry inhibition; Lassa virus pseudotype entry inhibition, cell reporter; Potency, µM (top dose mostly 37.9 µM), without a hit: top-dose activity change, negative = inhibition, actives largely listed as inhibitors; 1.2% of 300,000 active; AID 540256; calls by dose curve; tested in HEK293 cells; further: potency means the concentration at half of the fitted maximal effect; nearly all actives have a fitted effect of over 50% in size
HCMV inh: inhibitors of human cytomegalovirus; HFF cells, HCMV-luciferase reporter, 72 h; stronger effect = lower value; activity change, negative = inhibition, % at 57.5 µM; 4.5% of 410,000 active; in the data active means activity change below about -60%; inconclusive means no clear call, values can overlap the other calls; inactive means above about -39%
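Human foreskin fibroblasts infected with luciferase-reporter HCMV at MOI 1 PFU/cell, compounds at two doses. Luciferase measured 72 h post infection; normalized to buffer-only basal and Salinomycin (10uM) controls.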
Vaccinia Venus: inhibitors of vaccinia virus (Venus reporter); Vaccinia virus Venus reporter expression, fluorescence; Potency, µM (top dose mostly 36.5 µM), for the others: top-dose activity change, negative = inhibition, hits mostly inhibitors; 0.46% of 330,000 active; AID 720580; calls by dose curve; tested in A549 cells; further: potency means the concentration at half of the fitted maximal effect; nearly all actives have a fitted effect of over 30% in size
Starred values were filed as active, the others as inactive; i = inactive; ? = inconclusive; nt = not tested or not shown; + = active, no number; ! = not active in a repeat; [ ] = dose if it differs, or a comment. On the % scale 0 is the no-effect control and ±100 the full control effect.

SMILES	MARV entry inh	Vaccinia mCherry	FMDV inh	Lassa entry inh	HCMV inh	Vaccinia Venus
CSc1ccc(/C=N/NC(=O)c2cccc(O)c2)cc1	?	-13.4%	-30.2%	?	98.0	-23.4%
COc1ccc(C(=O)NCc2ccc3c(c2)CCN3C(=O)c2ccc(C)cc2)cc1	nt	-1.2%	-15.1%	-38.5%[46.1 µM]	?	-18.9%
Nc1ccc(C(=O)N2CCN(S(=O)(=O)c3ccc(Br)cc3)CC2)cc1[N+](=O)[O-]	-0.7%	-24.3%	-13.8%	-2.5%	-60.9*	-28.5%
COc1ccc2nc(N=Nc3ccc(N(C)C)cc3)sc2c1	?	-12.8%	12.6µM*	?	25.4	-13.8%
COc1ccccc1C1CCCN1Cc1nc(-c2cc3c(cc2Cl)OCO3)oc1C (stereo not given)	?	?	-19.5%	?	-24.4	-0.6%
CC(=O)N/N=C/c1c(C)[nH]n(-c2ccccc2)c1=O	-6.7%[46.1 µM]	i	-9.9%	14.8%	5.9	7.9%
CN(C)c1ccc(/C=C2/CCc3ccccc32)cc1	nt	6.8%	nt	nt	nt	-21.8%
O=C(COc1ccc2ccc(=O)oc2c1)NC1CCN(Cc2ccccc2)CC1	-2.5%[46.1 µM]	-5.3%	-18.8%	1.5%[46.1 µM]	0.0	-10.3%
Cc1ccc(-c2cc(C(=O)NCCCN3CCOCC3)c3ccccc3n2)cc1C	21.2%[46.1 µM]	0.2%	16.3%	nt	-92.1*	-14.1%
O=C(Nc1ccccn1)c1ccc(-c2ccccc2)cc1	1.12µM*	7.3%	-68.3%	?	-78.3*	-13.7%
COC(=O)c1ccc(NC(=O)c2c(NCc3ccc(C)o3)sc3c2CCCC3)cc1	nt	-18.7%	11.9%	?	-2.1	-10.8%
COc1ccc(CN2CCC(n3cc(C(=O)N4CCCCC4)nn3)CC2)c(OC)c1	nt	-12.4%	-10.2%	nt	nt	-9.0%
Cc1ccc(NC(=O)c2cc3c([nH]c2=O)CC(c2ccccc2)CC3=O)cc1 (stereo not given)	nt	44.1%	nt	nt	nt	8.4%
Cc1cc2c(=Cc3ccc(N(C)C)cc3)c3ccccc3n2[n+]1C	?	20.9%	0.0%	2.24µM*	-97.0*	254.4%
O=C(NC1CCN(Cc2ccccc2)C1)c1cnn(-c2ncc3c(n2)-c2ccccc2CC3)c1C1CC1 (stereo not given)	nt	-27.7%	?	nt	nt	-6.5%
Oc1ccccc1C1CCCCC1c1ccccc1 (stereo not given)	-29.5%	?	-7.0%	-21.9%	-68.0*	?
CNS(=O)(=O)c1ccc2nc(NC(=O)/C=C/c3ccco3)sc2c1	-23.8%[46.1 µM]	6.31µM*	1.4%	-16.0%[46.1 µM]	-20.0	?
O=C(Cc1ccc(Cl)cc1)N/N=C/c1ccccc1	nt	nt	5.1%	nt	-68.2*	nt
COc1cc(=O)n2c(c1C(=O)NC(C)c1ccco1)CCN(C(=O)c1ccc(F)cc1Cl)CC2 (stereo not given)	nt	i	22.1%	nt	nt	-12.2%
CC(C)Sc1nc(-c2ccccc2)cc(=O)[nH]1	7.3%	nt	-24.5%	2.0%	19.5	nt
Cc1ccc2c(CC(=O)Nc3c(C(=O)c4ccc(C)c(F)c4)oc4ccccc34)coc2c1	21.4%[46.1 µM]	-14.8%	-2.2%	15.5%[46.1 µM]	21.0	-12.9%
O=c1[nH]c2ccc(NCc3ccc(-c4ccc(Br)cc4)o3)cc2[nH]1	7.4%[46.1 µM]	-7.1%	-21.1%	-3.3%[46.1 µM]	5.7	-8.6%
Cc1cc2ccccn2c1C(=O)c1ccc(S(=O)(=O)N(C)C)cc1	-1.8%[46.1 µM]	-14.0%	?	-12.9%[46.1 µM]	-65.7*	-17.1%
C=C1C/C(C)=C/CCc2cc(OS(=O)(=O)C(F)(F)F)ccc2-c2ccc(OC)c(OC)c21	nt	nt	nt	nt	-1.1	nt
COc1cccc(NC(=O)N(Cc2cn(C)c3ccccc23)C2CCCCC2)c1	2.4%[46.1 µM]	-21.5%	18.9%	?	-103.9*	-21.6%
SMILES	MARV entry inh	Vaccinia mCherry	FMDV inh	Lassa entry inh	HCMV inh	Vaccinia Venus
CC1(C)Cc2c(ccc3ccccc23)/C(=C/C(=O)N2CCCCC2)N1	11.2µM*	nt	?	-8.5%	52.4	-19.5%
CC(C)c1c(C(=O)NCC(C)(C)N2CCOCC2)cnn1-c1nccc(-c2ccccc2F)n1	nt	-10.6%	0.0%	nt	nt	-8.1%
NC(=O)c1ccsc1NC(=O)c1ccc(S(=O)(=O)N2CCCc3ccccc32)cc1	?	-9.2%	35.5µM*	?	-70.8*	?
Cc1ccc(C(=O)c2ccccc2C(=O)OCC(=O)Nc2ccc(SC(F)F)cc2)cc1	?	?	-7.0%	11.2µM*	-34.4	?
Cc1cc2nc(C(=O)NC3CCCCC3)c(-c3cccc(Br)c3)nc2cc1C	nt	nt	nt	nt	28.5	nt
CCn1nc(C)cc1C(=O)NCC1Cc2cc(C)cc(-c3ccccc3C(=O)OC)c2O1 (stereo not given)	nt	-0.1%	-13.3%	nt	nt	-15.0%
O=C(c1cccnc1)N1CC(=O)N2[C@@H](CO)[C@H](c3ccc(Br)cc3)[C@@H]2C1	nt	nt	nt	nt	4.3	nt
C(=C\c1nc2ccccc2nc1/C=C/c1ccc2c(c1)OCO2)/c1ccc2c(c1)OCO2	nt	21.6%	nt	nt	nt	-10.2%
CC1(Oc2ccc(Cl)cc2)CCN(Cc2ccc(-c3ccccn3)cc2)C1 (stereo not given)	nt	-4.4%	-21.8%	nt	-82.2*	-1.8%
COC(=O)C/C=C\[C@@H](C)[C@@H](/C=N\OC[C@@H](O)COCc1ccco1)NS(=O)(=O)c1ccc(C)cc1	20.9%[14.2 µM]	nt	nt	nt	nt	nt
Cc1ccc(-c2csc(N3CCN(CCCn4c(-c5ccncc5)nc5ccccc54)CC3)n2)cc1	nt	10µM*	?	nt	?	?
Cc1ccccc1Nc1nnc(-c2ccc(C)c(S(=O)(=O)N3CCCCC3)c2)c2ccccc12	nt	?	0.0%	?	-63.3*	-11.5%
CN1/C(=C\C(=S)NC(=O)c2ccc([N+](=O)[O-])cc2)C(C)(C)c2ccccc21	nt	nt	5.0%	nt	-36.1	nt
COC1CCCCC1C1CCN(C(=O)c2cccs2)CC1 (stereo not given)	-7.1%	nt	nt	nt	nt	nt
CC(C)(C)c1ccc(C(=O)OCC(=O)Nc2cccc(S(=O)(=O)NC3=NCCC3)c2)cc1	nt	-3.3%	-3.4%	nt	-9.1	-14.5%
CC(C)CN1C(=O)/C(=C/c2cccs2)NC1=S	?	nt	-8.5%	-6.5%	-62.5*	nt
O=C(c1cnsn1)N1CCOc2ccc(CN3CCOCC3)cc2C1	nt	-12.1%	17.6%	nt	nt	-9.5%
CCS(=O)(=O)N1CC2(C1)CN(S(=O)(=O)c1ccc(C)cc1)[C@@H](CO)c1[nH]c3cc(OC)ccc3c12	nt	nt	nt	nt	3.0	nt
COc1ccc(C(O)(c2ccccc2OC)C(CN2CCOCC2)c2ccccc2)cc1 (stereo not given)	11.2µM*	-25.0%	-26.2%	nt	-26.0	-21.8%
COc1ccc(CN(C)CC2CCCN(CCc3ccc(Cl)cc3)C2)cc1OC (stereo not given)	2.24µM*	-14.6%	-15.3%	?	43.3	-12.7%
CCOCCCNC(=O)c1cc(Cl)c(NC(=O)C2=C(C)OCCS2)cc1OC	6.1%[46.1 µM]	-27.2%	-1.1%	?	-80.1*	-24.8%
COc1ccccc1N1CCN(C(=O)Cn2c(=O)nc(-c3ccccc3)c3ccccc32)CC1	nt	-22.7%	?	11.2%[46.1 µM]	-8.3	-28.3%
CN1CCN(CCNC(=O)c2cnn(-c3cccc(Cl)c3)c2C2CCN(C(=O)OC(C)(C)C)CC2)CC1	nt	-22.7%	-15.9%	-0.9%[46.1 µM]	-22.6	-19.4%
CCc1nc2cc(C(=O)N3CCCN(C=O)CC3)cc(NC(=O)c3ccccc3OC)c2n1C	nt	-6.8%	-1.1%	nt	nt	-0.2%
Oc1ccccc1C1=NN(c2ccccc2)C(c2ccc(F)cc2)C1 (stereo not given)	-9.8%[46.1 µM]	-26.0%	-29.6%	-23.5%[46.1 µM]	-73.7*	-4.4%
COC1C=CC=C(C)C(=O)NC2=CC(=O)C(N)=C(CC(C)CC(OC)C(O)C(C)C=C(C)C1OC(N)=O)C2=O (stereo not given)	0.199µM*	?	10µM*	0.447µM*	-97.5*	-40.4%
O=C(NCc1ccco1)c1ccc(Cn2c(=O)c3ccccc3n(Cc3cccc(Cl)c3)c2=O)cc1	?	nt	-0.3%	-8.9%	-34.0	nt
CCN(CC)c1ccc(CNc2nc3ccccc3n2CCN2CCOCC2)cc1	11.2µM*	-20.7%	-25.8%	-21.7%[46.1 µM]	-26.4	-19.0%
COc1ccc(NC(=O)Cn2nnc(C(=O)NCCc3ccccc3)c2N)cc1	9.3%[46.1 µM]	-9.4%	5.4%	-28.3%[46.1 µM]	-64.2*!	6.7%
